About 83,000 compounds went through this panel and 20% of them were active in at least one assay; those are over-represented in the sample as a whole.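 The test compound was applied at a single concentration to cells in 96-well plates for 48 hours, and percent growth was recorded.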 Unmarked numbers belong to inactive results. Activity calls are given as the source filed them. How the source made its calls: active means growth percent below 10; inactive means the rest.

The source of these data is PubChem BioAssay (NCI).

Some test systems named below: NCI-H23 lung; NCI-H226 lung; NCI-H322M lung; HOP-62 NSCLC; NCI-H460 lung; A549/ATCC NSCLC; 786-0 renal; COLO 205 colon; DU-145 prostate; K-562 leukemia; MALME-3M melanoma; MDA-MB-231 breast; RXF 393 renal; SF-268 CNS; SF-295 CNS; SF-539 CNS; UACC-257 melanoma; M14 melanoma; NCI-H522 lung.
What all share (assay): NCI-60 one-dose screen, 48 h (100 = growth as untreated, 0 = no growth, -100 = all killed)
Holding throughout (settings): 10 µM unless noted

Take `NS(=O)(=O)c1ccc(Nc2nc(SCC(=O)c3ccc(Cl)cc3)nc3c2CCCC3)cc1`: the growth is 53.9% in the experiment on NCI-H23 lung; 56.6% in the experiment with NCI-H226 lung; 87% with NCI-H322M lung; 70% in the experiment with HOP-62 NSCLC; 21% in the experiment on NCI-H460 lung; 38.9% with A549/ATCC NSCLC. In addition, the growth with 786-0 renal was 84.7%; in the experiment on COLO 205 colon, 46%; in the experiment with DU-145 prostate it was 41.1%; with K-562 leukemia, 27.9%; with MALME-3M melanoma it was 66.6%; with MDA-MB-231 breast, 49.6%. Moreover, the growth in the experiment on RXF 393 renal was 35.6%; in the experiment with SF-268 CNS, 62.2%; in the experiment with SF-295 CNS, 50.3%; in the experiment with SF-539 CNS, 62.3%; in the experiment with UACC-257 melanoma it was 62.3%; with M14 melanoma, 59.6%.
Consider `CCO/C=N/C1=C(C#N)C(c2ccc(OC)cc2)c2sc3c(C)cccc3c2O1` (stereo not given), for which the growth is 25.4% with NCI-H23 lung; 57% in the experiment with NCI-H226 lung; 45.7% in the experiment with NCI-H322M lung; 40.8% with HOP-62 NSCLC; 9.13% (active) in the experiment with NCI-H460 lung; 27.3% in the experiment with A549/ATCC NSCLC. Moreover, the growth with 786-0 renal is 40.8%; with COLO 205 colon, 16.1%; in the experiment with DU-145 prostate, 22%; with K-562 leukemia, 12.6%; with MALME-3M melanoma, 60.6%; with MDA-MB-231 breast, 27.5%. In addition, the growth was -23.9% (active) in the experiment with RXF 393 renal; 54.1% with SF-268 CNS; 1.06% (active) in the experiment with SF-295 CNS; -11.6% (active) in the experiment on SF-539 CNS; 88.7% in the experiment with UACC-257 melanoma; 5.22% (active) with M14 melanoma.
With `N#Cc1ccccc1Cn1c2nc(=N)c3ccccc3c-2nc2ccccc21`, the growth in the experiment on NCI-H23 lung was 52.4%; with NCI-H226 lung it was 61.3%; in the experiment with NCI-H322M lung it was 66%; in the experiment with HOP-62 NSCLC, 62.2%; with NCI-H460 lung it was 22.1%; in the experiment on NCI-H522 lung, 59.7%. Further, the growth in the experiment on 786-0 renal was 80.3%; in the experiment with COLO 205 colon, 3.63% (active); in the experiment on DU-145 prostate, 60.3%; in the experiment on MDA-MB-231 breast it was 41.8%; in the experiment with RXF 393 renal, 54.3%; in the experiment on SF-268 CNS it was 74.3%. Also, the growth with SF-295 CNS is 52%; in the experiment with SF-539 CNS, 82.6%; in the experiment on UACC-257 melanoma, 41.8%.
`CC(C)(C)c1ccc(C(=O)Nc2sc3c(c2C(N)=O)CC/C(=N\O)C3)cc1`: the growth in the experiment on NCI-H23 lung is 7.05% (active); with NCI-H226 lung it was 17.5%; in the experiment on NCI-H322M lung it was 56.9%; with HOP-62 NSCLC it was 51.9%; with NCI-H460 lung, 4.25% (active); in the experiment with NCI-H522 lung, -2.43% (active). Moreover, the growth with 786-0 renal was 27.5%; in the experiment on COLO 205 colon it was 4.38% (active); with DU-145 prostate it was 42.2%; in the experiment with K-562 leukemia it was 7.83% (active); in the experiment with MDA-MB-231 breast, 14.1%; in the experiment with RXF 393 renal, -14.3% (active). Also, the growth in the experiment on SF-268 CNS was 32%; in the experiment with SF-295 CNS it was 16.8%; with SF-539 CNS it was 21.6%; in the experiment with UACC-257 melanoma, 5.76% (active); in the experiment on M14 melanoma, 25%.
As for `C#CCOC(=O)[C@@H]1CCCN1CC#C`, the growth in the experiment on NCI-H23 lung is 96.7%; in the experiment with NCI-H226 lung it was 81.2%; in the experiment with NCI-H322M lung, 106%; in the experiment on HOP-62 NSCLC, 101%; in the experiment with NCI-H460 lung, 87.8%; with NCI-H522 lung it was 96.6%. Further, the growth with A549/ATCC NSCLC is 80.3%; in the experiment on 786-0 renal, 87.8%; in the experiment on COLO 205 colon, 88%; in the experiment with DU-145 prostate it was 92%; with K-562 leukemia, 76.8%; in the experiment with MDA-MB-231 breast it was 84.6%. The growth was 81.7% in the experiment on RXF 393 renal; 76.9% in the experiment with SF-268 CNS; 102% in the experiment with SF-295 CNS; 90.2% in the experiment with SF-539 CNS; 97.3% in the experiment with UACC-257 melanoma; 98.4% in the experiment with M14 melanoma.
For `COc1ccc(C2CC(c3ccc(Nc4nc(NCCO)nc(N5CCOCC5)n4)cc3)=Nc3c(N)nc(N)nc3N2)cc1` (stereo not given), the growth with NCI-H23 lung is 99.1%; with NCI-H226 lung, 94.8%; with NCI-H322M lung, 95%; in the experiment with HOP-62 NSCLC, 108%; in the experiment with NCI-H460 lung, 110%; in the experiment on NCI-H522 lung, 95.6%. Also, the growth in the experiment with 786-0 renal was 97.3%; in the experiment with COLO 205 colon, 109%; in the experiment on DU-145 prostate it was 103%; in the experiment on K-562 leukemia, 99.1%; in the experiment on MDA-MB-231 breast, 90.6%; with RXF 393 renal it was 114%. Further, the growth in the experiment with SF-268 CNS is 90.2%; with SF-295 CNS it was 106%; with SF-539 CNS, 92.2%; with UACC-257 melanoma, 109%; in the experiment with M14 melanoma, 107%.
Turning to `CCO/C=N/C1=C(C#N)C(c2ccc(F)cc2)c2sc3c(C)cccc3c2O1` (stereo not given), the growth in the experiment on NCI-H23 lung is 27.1%; in the experiment on NCI-H226 lung it was 54.3%; in the experiment with NCI-H322M lung, 37.6%; in the experiment with HOP-62 NSCLC it was 28.3%; with NCI-H460 lung, 4.32% (active); in the experiment on A549/ATCC NSCLC, 22.4%. Further, the growth in the experiment with 786-0 renal is 20.2%; in the experiment on COLO 205 colon it was 15.5%; in the experiment with DU-145 prostate it was 12.4%; in the experiment on K-562 leukemia it was 10.4%; in the experiment on MDA-MB-231 breast, 17.8%; with RXF 393 renal, 0.223% (active). Further, the growth in the experiment on SF-268 CNS was 38.3%; with SF-295 CNS, -6.89% (active); in the experiment with SF-539 CNS, -10.1% (active); in the experiment with UACC-257 melanoma, 69%; in the experiment with M14 melanoma, 3.68% (active).
